Compounds without any hit were thinned out: in the full panel of roughly 83,000, 20% have a hit.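 48-hour exposure, single concentration, 96-well plates; percent growth endpoint where 0 means no net growth. Active: below 10.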 Unmarked numbers belong to inactive results. Calls of active or inactive are those of the source.
Each compound was assayed on HT29 colon (assay: NCI-60 one-dose screen, 48 h (100 = growth as untreated, 0 = no growth, -100 = all killed)). Conditions: 10 µM unless noted.
Description: Growth inhibition of the HT29 human tumor cell line is measured as a screen for anti-cancer activity. Cells are grown in 96 well plates and exposed to the test compound for 48 hours. Compounds are tested at a single concentration, which is 10^-5 M for most compounds. The reported endpoint is percent growth (GI% or GIPRCNT), where numbers from 0 - 100% represent growth inhibition, and numbers from -100% - 0 represent cell death. For example, a value of 40 represents 60% growth inhibition. A value of 0 means no net growth occurred over the course of the experiment. A value of -40 indicates 40% of cells at the beginning of the experiment died by the end of the experiment. A value of -100 means all cells are dead at the end of the experiment.
NCI-60 Human Tumor Cell Lines Screen was performed using the standard one-dose NCI protocol, which is described in more detail at https://dtp.cancer.gov/discovery_development/nci-60/default.htm.
Compounds with GIPRCNT values below 10 were considered active. Activity score was based on GIPRCNT using the following formula: […]
Score is 0 for GIPRCNT values of 100 or above, 50 for GIPRCNT values of 0, and 100 for GIPRCNT values of -100.

| Structure (SMILES) | growth |
| --- | --- |
| CCOc1cccc(/C=N\Nc2nc(=O)cc(C(=O)OC)s2)c1O | 76.1% |
| CCCC(c1nnnn1C1CCCCC1)N1CCN(C(=O)c2ccco2)CC1 (stereo not given) | 27.2% |
| O=C(N=Nc1c(O)[nH]c2ccccc12)c1oc2ccccc2c1CN1CCN(c2ccccc2)CC1 | 15.8% |
| O=C(Nc1ccc(F)cc1F)c1cc(Br)ccc1O | 27.8% |
| O=S(=O)(Nc1ncccn1)c1ccc(NC2Nc3nc4ccccc4nc3S2)cc1 (stereo not given) | 106% |
| COc1cc(/C=C/C(=O)N2c3ccccc3CC2C)c(OC)c2c1OCO2 (stereo not given) | 83.8% |
| CCOC(=O)C1(C(=O)OCC)N=C(c2ccccc2)C=C1c1ccccc1 | 76.2% |
| O=C1c2cc(Cl)ccc2Oc2cc([N+](=O)[O-])ccc2N1c1ccc(F)cc1F | 79% |
| COc1ccc(C2C3=C(COC3=O)N(CCO)c3cc4c(cc32)OCCO4)cc1 (stereo not given) | 50.7% |
| CN(C)CCCNCc1ccc(-c2ccc(F)c(Cl)c2)o1 | -30.6% (active) |
| CCC1=C[C@]2(C3CC(=O)N(c4ccccc4)C3=O)CC(C(C)(C)C)C[C@@H]2[C@@H]2C(=O)N(c3ccccc3)C(=O)[C@H]12 (stereo not given in full) | 74.3% |
| COc1ccc(-c2nc(-c3ccccn3)c(-c3ccccn3)n2CC(C)C)cc1OC1CCCC1 | 12.2% |
| Cc1nn(-c2nc3ccccc3[nH]2)c2c1C(c1ccc(OCC(N)=O)cc1)CC(=O)N2 (stereo not given) | 109% |
| COc1ccc(C)c2sc(N(Cc3cccnc3)C(=O)c3ccc(C#N)cc3)nc12 | 16% |
| O=C(Nc1ccc(Cl)cc1)N1CCN(c2ccc3nncn3n2)CC1 | -28.6% (active) |
| O=C(NC1C(O)OC(CO)C(O)C1O)NS(=O)(=O)c1ccc(Cl)cc1 (stereo not given) | 93.2% |
| COc1ccccc1C(=O)/C=C/c1ccccc1 | 56.6% |
| O=C(NC1CCN(Cc2ccccc2)CC1)c1cc(C(=O)NC2CCN(Cc3ccccc3)CC2)cc(C(=O)NC2CCN(Cc3ccccc3)CC2)c1 | 75% |
| Nc1ncnc(N)c1NC(=O)c1ccc(OCc2ccccc2)cc1 | 96.3% |
| CC1CCCCN1CCCNC(=O)c1ccc2c(c1)sc1nc(-c3ccc(F)cc3)cn12 (stereo not given) | 92.8% |

| Structure (SMILES) | growth |
| --- | --- |
| Cc1sc2ncn(CC(=O)Nc3ccc(S(N)(=O)=O)cc3)c(=O)c2c1C | 107% |
| COc1ccc(C2C3=C(COC3=O)N(CCO)c3cc4c(cc32)CCC4)cc1OC (stereo not given) | -3.07% (active) |
| CC1=CCC(OC(=O)C(C)(C)CCC(O)(C(=O)OC2(C(C)C)CCC3(C)OC3C2)C(C)C)(C(C)C)CC1 (stereo not given) | -70.2% (active) |
| COc1ccc(/C=C2/SC(=O)N(CC(=O)N3CCN(c4cc5c(cc4F)c(=O)c(C(=O)O)cn5C4CC4)CC3)C2=O)cc1 | 99.2% |
| COc1cc(NC(=O)CCSc2nc3ccccc3c(=O)n2Cc2ccccc2)cc(OC)c1OC | 97.1% |
| O=C(NCc1ccco1)C1CN(c2ccc(Cl)cc2)N(c2ccc(Cl)cc2)C1=O (stereo not given) | 16.4% |
| COC(=O)[C@H]1CCCN1C(=O)[C@H]1CCCN1C(=O)[C@H](Cc1c[nH]c2ccccc12)NC(=S)Nc1cc(C(F)(F)F)cc(C(F)(F)F)c1 | 7.55% (active) |
| O=c1oc2ccc(F)cc2c(=O)n1-c1ccc(Cl)cc1F | 26.7% |
| Fc1ccc(Oc2ccc(Nc3ncnc4onc(-c5ccccc5)c34)cc2)cc1 | 109% |
| O=c1oc2ccc(I)cc2c(=O)n1-c1ccc(F)cc1F | 107% |
| Oc1c(CN2CCN(c3ccccc3F)CC2)cc(Br)c2cccnc12 | -63.1% (active) |
| O=C(NN1C(=O)CSC1c1ccc(Cl)cc1)c1[nH]c2ccc(F)cc2c1-c1ccccc1 (stereo not given) | 19.2% |
| CC(=O)O[C@@H]1/C=C/C(=O)N[C@@H](C)CCC/C=C/[C@@H]2CCC[C@H]21 | 110% |
| OC(c1ccccc1)c1nnc(SCc2ccccc2)n1Cc1ccccc1 (stereo not given) | 103% |
| O=C(NC1CCN(Cc2ccccc2)CC1)c1cc2nc(-c3ccc(Cl)s3)cc(C(F)(F)F)n2n1 | -84.3% (active) |
| N#CC(C#N)=Cc1c(-c2ccccc2)[nH]c2ccccc12 | 14.3% |
| Nc1ccc(-c2nc3cc(Oc4ccc(Oc5ccc6[nH]c(-c7ccc(N)cc7)nc6c5)cc4)ccc3[nH]2)cc1 | 70.2% |
| Cc1ccc(S(=O)(=O)c2c(COC(=O)c3cccc(C)c3)c(-c3ccccc3)nn2C)cc1 | -44.5% (active) |
| CCCCN1CCN(c2ccc3nc(-c4ccc5nc(-c6ccc(C(F)(F)F)cc6)[nH]c5c4)[nH]c3c2)CC1 | -49.5% (active) |
| CCCCCCc1cc2cc(-c3nc4ccccc4[nH]3)c(=Nc3ccccc3C)oc2cc1O | 2.75% (active) |

— PubChem BioAssay (NCI)
